Screening data from PubChem BioAssay.
Most compounds without a hit are left out; they make up all but 21% or so of the library.
CHX counter: counter-screen hit for Shiga toxin inhibitors, cycloheximide; actives 12% (n = 300,000); max response, %; cell reporter, cycloheximide protein synthesis inhibition counterscreen; in the data active means max response mostly above about 13%, no sharp cut-off; inactive means mostly below about 14%; further: read at 38.3 µM for the half of the compounds with a filed dose; 0% is about no effect
NS1 inh: inhibitors of influenza NS1 protein function; Potency, µM (titrated, usually from 46.1 µM), for inactives: at the highest dose activity, positive = more growth; actives 0.4% (n = 270,000); AID 2326; further: potency means the concentration at half of the fitted maximal effect; actives are rising curves; nearly all actives have a fitted effect of over 50% in size
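Compounds were scored for reversing the slow growth caused by influenza A NS1 in S. cerevisiae, measured by optical density at 600 nm. Assay medium contained 2% galactose at pH 6.0; NS1-free yeast of the same strain were the positive control.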
Shiga toxin inh: blocks Shiga toxin action in Vero cells; Vero cells, Shiga toxin protein synthesis inhibition reporter; inhibition, % at 38.7 µM; actives 9.2% (n = 290,000); in the data active means inhibition mostly above about 28%, no sharp cut-off; inactive means mostly below about 43%; further: 0% is about no effect
SARS PLpro yeast-1: inhibitors of SARS-CoV papain-like protease in yeast; S. cerevisiae expressing SARS-CoV PLpro, growth rescue; Potency, µM (doses to about 32.9 µM), inactives show top-dose activity, positive = growth rescue, actives largely listed as activators; AID 485353; actives 0.19% (n = 330,000); further: potency means the concentration at half of the fitted maximal effect; 0% is about no effect; nearly all actives have a fitted effect of over 55% in size
Pf growth 96h: P. falciparum growth inhibition at 96 hours; P. falciparum luciferase reporter growth, 96 h; actives 6.9% (n = 320,000); Potency, µM (top dose mostly 28.7 µM), for the others: at the highest dose activity change, negative = inhibition, hits mostly inhibitors; AID 504834; active means well fitted inhibition curve with a large enough effect; inconclusive means small, poorly fitted or top-dose-only effect, or another doubt; inactive means no such curve, though single readings can be large or run the other way; further: potency means the concentration at half of the fitted maximal effect; on the % scale 0 is the no-effect control and ±100 the full control effect
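96 h incubation, 37 C, 5% CO2, of luciferase-reporter P. falciparum-infected RBCs (2% hematocrit, 0.05% parasitemia final) with test compounds; endpoint luminescence.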
Pf growth 48h: inhibits P. falciparum growth in the first generation, 48 h. Potency, µM (series often up to 28.7 µM), inactives show top-dose activity change, negative = inhibition, hits mostly inhibitors. P. falciparum luciferase growth in erythrocytes, 48 h. AID 504832. actives 5.9% (n = 310,000); active means well fitted inhibition curve with a large enough effect; inconclusive means small, poorly fitted or top-dose-only effect, or another doubt; inactive means no such curve, though single readings can be large or run the other way; further: potency means the concentration at half of the fitted maximal effect; on the % scale 0 is the no-effect control and ±100 the full control effect
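Read-out is firefly luciferase luminescence from an integrated reporter in P. falciparum, so falling signal marks reduced parasite growth. Infected erythrocytes were at 2% hematocrit and 0.1% parasitemia (final) in Albumax-supplemented RPMI 1640.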
SARS PLpro yeast-2: Inhibits SARS-CoV PLP in yeast, hit validation | yeast expressing SARS-CoV PLpro, growth phenotype rescue | shares compounds with SARS PLpro yeast-1 | calls only | actives 19% (n = 1,000); call rule not given here
An asterisk follows results filed as active; i = inactive; ? = inconclusive; · = not tested or not shown; + = active, no number. Unless noted, the call rests on the fitted dose curve.

SMILES | CHX counter | NS1 inh | Shiga toxin inh | SARS PLpro yeast-1 | Pf growth 96h | Pf growth 48h | SARS PLpro yeast-2
O=S(=O)(NCCN1CCOCC1)c1cccc(C(F)(F)F)c1 | 2 | -17% | -2 | -2% | -20% | 19% | ·
CCOC(=O)c1[nH]c(CSc2nnc(-c3ccc(OC)cc3)o2)c(C(=O)OCC)c1C | 12 | 5% | -6 | 3.2µM* | 0% | · | i
NC(=O)c1ccc(NC(=O)COC(=O)/C=C/c2cn(-c3ccccc3)nc2-c2cccnc2)cc1 | -3 | 14% | -10 | ? | 4% | -18% | i
CCN(CC)S(=O)(=O)c1cccc(C(=O)N/N=C/c2ccc(O)c(O)c2O)c1 | -3 | 15% | 4 | 5µM* | -3% | -12% | +
Cc1cc(NC(=O)CN2C(=O)NC(C)(c3ccc(Cl)cc3)C2=O)no1 (stereo not drawn) | -2 | · | -4 | 3% | 1% | 14% | ·
COC(=O)C1(S(=O)(=O)c2cc(Br)cc3c2N(C(C)=O)CC3)CC1 | -1 | 2% | -12 | ? | 77% | 9.3µM* | i
O=C(CNCCCO)Nc1cc(C(F)(F)F)cc(NC(=O)CNCCCO)c1Cl | 2 | 15% | -9 | ? | ? | 16% | i
O=C(N=C1SCC(=O)N1c1ccccc1)c1ccco1 | 31* | 9% | 47 | ? | 73% | · | i
O=C(CNC(=O)c1ccc(S(=O)(=O)N2CCCCC2)cc1)N/N=C/c1ccco1 | -2 | 5% | -11 | 1% | 29% | ? | ·
CCn1cc(CN2CCC(C(=O)Nc3cccc(-c4cccc(OC)c4)c3)CC2)c(C)n1 | -3 | 8% | 12 | ? | 13% | ? | i
Cc1ccc(C)c(/C=C/C(=O)c2ccccc(=O)c2O)c1 | 111* | -35% | 52* | 3.5µM* | 1.5µM* | 4.1µM* | i
COc1ccc(C(NC(=O)c2cccnc2)c2cc(Cl)c3cccnc3c2O)cc1OC (stereo not drawn) | -2 | ? | -10 | 2.2µM* | 0% | ? | i
CC(=O)Nc1ccc(S(=O)(=O)N2CCN(Cc3cccnc3)CC2)cc1 | -3 | 1% | -4 | 1% | · | 8% | ·
CC(C(=O)Nc1cccc([N+](=O)[O-])c1)N1C(=O)NC2(CCCC2)C1=O (stereo not drawn) | 1 | 1% | 4 | 4% | -46% | -9% | ·
NC(=S)N/N=C\c1ccccc1OCc1ccccc1 | -3 | 10% | -16 | 11µM* | ? | -11% | +
C/C(CC(c1ccccc1)c1c(O)c2ccccc2oc1=O)=N\NC(N)=S (stereo not drawn) | -1 | 3% | 26 | 11µM* | 10µM* | ? | i
CCCc1nc2c([nH]1)c(=O)n(C)c(=O)n2C | -3 | 4% | 1 | 1% | 56% | 32% | ·
Cc1ccc(CNC(=O)CN(C(=O)N2CCN(C)CC2)S(=O)(=O)c2ccc(C)cc2)cc1 | · | · | · | 5% | 12% | 3% | ·
CC(C)c1ccc(O)c(NC(=S)NC(=O)CCc2ccccc2)c1 | 0 | 1% | 15 | -1% | ? | 6% | ·
COc1ccccc1CNC(=O)COC(=O)/C=C/c1ccc2ccccc2n1 | · | · | · | 3% | · | · | ·
COc1ccc(OC)c(Nc2c3c(nc4ccccc24)CCC3)c1 | -4 | 0% | -2 | 1% | ? | ? | ·
O=C(/C=C/c1ccccc1Cl)c1ccccc(=O)c1O | 65* | -55% | 89* | ? | 3.7µM* | 5.2µM* | +
CS(=O)(=O)Nc1cc2c3c(c1)CCC(=O)N3CCC2 | -3 | 0% | -7 | 2% | 36% | 1% | ·
Cc1ccc(NC(=S)Nc2ccc3cn[nH]c3c2)cc1C | 10 | -6% | -3 | 2.5µM* | 10% | 26% | ?
COc1cc(NC(=S)NCc2ccc(S(N)(=O)=O)cc2)c(OC)cc1Cl | 1 | 10% | -13 | ? | ? | -14% | i
SMILES | CHX counter | NS1 inh | Shiga toxin inh | SARS PLpro yeast-1 | Pf growth 96h | Pf growth 48h | SARS PLpro yeast-2
O=C(Nc1ccc(F)cc1)c1ccccc1 | 44* | -12% | 103* | ? | 112% | · | i
Cc1ccc(C)c(NS(=O)(=O)c2ccc3c(c2)NC(=O)CO3)c1 | -10 | 3% | -8 | -4% | -28% | 6% | ·
O=C(CC(Nc1ccc(F)cc1)c1ccccc1)c1ccccc1 (stereo not drawn) | 31* | 0% | 91* | 3.2µM* | 63% | 18% | i
COc1cc(Br)c(C2C(C#N)=C(N)Oc3n[nH]c(-c4cccnc4)c32)cc1OC (stereo not drawn) | 13 | · | -8 | 3% | 16% | 15% | ·
Cc1onc(-c2ccccc2)c1C(=O)NC(=S)NNC(=O)c1ccc(O)cc1O | -2 | 28% | 11 | 14µM* | ? | 0% | +
C=CCSc1nnc(NC(=O)c2nc(SCC)ncc2Cl)s1 | -2 | -30% | -6 | -1% | ? | · | ·
CCNC(=S)NNC(=O)c1ccccn1 | -2 | 7% | 9 | ? | ? | ? | i
COc1cc([N+](=O)[O-])cc(/C=N/NC(=O)C(C)Nc2cccc3ccccc23)c1O (stereo not drawn) | -2 | 4% | -15 | 10µM* | 36% | ? | ?
Cc1onc(-c2ccccc2)c1C(=O)NC(=S)NNC(=O)c1ccccc1O | -3 | -10% | 4 | 4.5µM* | ? | ? | i
C#CC[N+](C)(C)CCCCCCCCCC | -5 | -1% | -14 | 3.2µM* | ? | 0.93µM* | i
COc1cccc(-c2c(NC(=O)c3ccco3)oc3ccccc3c2=O)c1 | 2 | -16% | 21 | ? | 40% | 12% | i
COc1cc(C(=S)N2CCOCC2)ccc1OS(=O)(=O)c1ccccc1[N+](=O)[O-] | 11 | 26% | -12 | -4% | 51% | -9% | ·
O=C1ON=C(c2cccc([N+](=O)[O-])c2)/C1=C/c1ccc(O)cc1 | -12 | · | -14 | 0% | 1% | 12% | ·
COC(C(=O)Nc1ccc(F)cc1)c1ccccc1 (stereo not drawn) | -3 | 5% | -1 | 16µM* | 8% | -2% | i
C=CCN(CC=C)C(=S)NC(=O)/C=C/c1ccccc1 | -1 | 17% | 9 | 2.8µM* | -23% | -2% | i
COc1ccc(CCNC(=O)Cn2nnc(-c3ccccc3F)n2)cc1OC | -6 | -2% | -15 | ? | ? | · | i
COc1cc(C(=O)NC(C(=O)Nc2cccc(C(C)=O)c2)C(C)C)cc(OC)c1OC (stereo not drawn) | -2 | · | -8 | 2% | ? | -5% | ·
